# Compound activity: PubChem, several laboratories
# An excerpt weighted towards active compounds, which were near 2.2% of everything screened.
# BaF3 tox = reduces parental Ba/F3 cell viability, JAK2V617F counter-screen. CellTiter-Glo ATP luminescence. inhibition, % at 5.6 µM. actives 1.1% (n = 220,000). AID 1486;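 active means inhibition above a per-campaign cutoff, the mean inhibition of all tested compounds plus 3 SD, cut at about 27% in these data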;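 further: 0% = DMSO wells and 100% = JAK Inhibitor I control wells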
# aSyn 5UTR inh = MLPCN primary screen, SNCA 5' untranslated region; alpha-synuclein 5'UTR reporter, inhibitor activity; inhibition, % (tested at 7.5 µM); actives 0.82% (n = 300,000); AID 1813; in the data active means inhibition above about 60%;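 further: H4 neuroglioblastoma cells stably carrying SNCA 5'UTR luciferase fusion; 0% = DMSO wells and 100% = positive control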
# KLF5 inh = suppresses KLF5 promoter-driven expression; DLD-1 KLF5 promoter-luciferase reporter, luminescence; inhibition, % at 5 µM; actives 0.23% (n = 290,000);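 active means inhibition above a per-plate limit of that plate's mean compound inhibition plus 3 SD, cut at about 60% in these data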;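 further: 0% = DMSO wells and 100% = LY294002 at 200 µM; higher means less KLF5 promoter-driven luciferase light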
# IEC-6 cytotox = IEC-6 cytotoxicity, counter-screen for KLF5 inhibitors; luminescence viability; inhibition, % at 5 µM; actives 0.78% (n = 290,000); in the data active means inhibition above about 22%;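 further: 0% = plate median of test compound wells and 100% = cytotoxic reference compound wells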
# Ba/F3 V617F tox = lowers viability of Ba/F3 cells expressing EpoR and JAK2V617F. actives 1.1% (n = 220,000). AID 1446. ATP luminescence. inhibition, % at 5.6 µM;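 active means inhibition above the campaign mean plus 3 SD over all tested compounds, cut at about 24% in these data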;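 further: cytokine-independent growth of Ba/F3 cells driven by EpoR plus mutant JAK2; 0% = DMSO-treated cells and 100% = JAK inhibitor I control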
# APP transl inh = APP translation inhibition; actives 0.82% (n = 190,000); SH-SY5Y APP 5'UTR-luciferase reporter, luminescence; inhibition, % at 2 µM;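 active means inhibition above a set limit, derived from the sample mean plus 3 SD, cut at about 45% in these data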
# BaF3 parental 2 = parental Ba/F3 viability inhibition for JAK2V617F counter-screen; shares compounds with Ba/F3 V617F tox; AID 1520; CellTiter-Glo luminescence; cells kept alive by added IL-3; actives 31% (n = 580); inhibition, % at 5.6 µM;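 active means cell growth inhibition above the hit limit set in the earlier mutant JAK2 cell screen, cut at about 27% in these data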;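 further: plate controls were DMSO-treated cells for no effect and JAK Inhibitor I control wells for full effect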
# JAK2V617F confrm = Ba/F3 EpoR-JAK2V617F viability loss, confirmation. shares compounds with Ba/F3 V617F tox. CellTiter-Glo luminescence. inhibition, % at 5.6 µM. actives 66% (n = 580). AID 1521;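 active means mean inhibition above the hit cutoff derived in the earlier primary screen, cut at about 25% in these data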;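 further: 0% = DMSO-treated cells and 100% = JAK inhibitor I control wells; higher means lower luminescence from reduced cell ATP and viability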
# Starred values were filed as active, the others as inactive; nt = not tested or not shown.
SMILES,BaF3 tox,aSyn 5UTR inh,KLF5 inh,IEC-6 cytotox,Ba/F3 V617F tox,APP transl inh,BaF3 parental 2,JAK2V617F confrm
CCc1ccc(Nc2ccc(S(=O)(=O)N3CCOCC3)cc2[N+](=O)[O-])cc1,12,11,-34,-6,82*,0,3,17
CCOc1ccc(CN2CCN(C3CCC3)CC2CCO)cc1 (configuration not stated),nt,15,-8,-1,nt,nt,nt,nt
Fc1ccc(CSc2nnc(CN3CCOCC3)n2-c2ccccc2)c(Cl)c1,7,18,-21,2,6,nt,nt,nt
COc1cccc(-n2nnnc2S(C)(=O)=O)c1,2,10,22,39*,52*,4,32*,95*
Cc1ccc(Nc2nc(N)nc(CCl)n2)cc1,1,-53,-31,-2,34*,nt,0,58*
COc1cccc(CNC(=O)CCS(=O)(=O)c2cc3c(cc2C)NC(=O)CO3)c1,nt,-4,-2,1,nt,nt,nt,nt
COc1nc(Cl)cn(-c2ccc(C)cc2)c1=O,8,-13,2,0,5,7,nt,nt
c1ccc(-c2cc(N3CCCCC3)ncn2)cc1,3,-135,-58,6,-2,-45,nt,nt
COc1ccccc1NS(=O)(=O)c1cc([N+](=O)[O-])ccc1N/N=C/c1sc(N2CCOCC2)nc1-c1ccccc1,7,53,-35,-3,0,-10,nt,nt
CC1CCCC(NC(=O)NC(=O)CCl)C1C (configuration not stated),-9,-44,11,0,58*,-23,-4,83*
O=C(Cc1ccc(-n2c(=O)c3ccccc3n(CC(=O)Nc3ccc(F)cc3F)c2=O)cc1)NCc1ccco1,8,-40,-11,-6,1,-1,nt,nt
O=C(Nc1cccc2c1[nH]c1ccccc12)C(F)(F)F,17,-1,10,-2,53*,4,4,52*
C#CC[N+](C)(C)CC#Cc1ccc(Cl)cc1,18,11,-2,4,32*,7,28*,83*
Cc1[nH]c2ccc(F)cc2c1CCN(Cc1ccncc1)C(=S)Nc1cccc(F)c1,25,6,-23,4,27*,21,29*,47*
COc1ccc(C(CNC(=O)c2oc3ccc(C)cc3c2C)N2CCCCC2)cc1 (configuration not stated),nt,-12,-4,-4,nt,nt,nt,nt
COc1cc2c(cc1OC)-c1cc(N3CCCc4ccccc43)nc(=O)n1CC2,15,29,-14,-2,30*,12,15,61*
CC1(C)CC(N2CCOCC2)=CC(=[N+]2CCOCC2)C1,5,-9,-21,-4,-2,-6,nt,nt
Cc1onc(-c2ccccc2)c1C(=O)N1CCN(CCc2ccccc2)CC1,12,-12,-12,3,0,9,nt,nt
Cc1c(Cc2ccccc2)c(=O)oc2c(O)c(O)ccc12,1,-23,-3,4,44*,-4,2,64*
Cc1ccc(N/C(N)=N/c2nc3c(c(=O)[nH]2)CCCC3)c(C)c1,4,-7,2,2,1,-16,nt,nt
Cc1cccnc1Nc1nc(-c2ccc(O)c(O)c2)cs1,25,-232,-176,14,81*,-39,25,93*
c1ccc(-c2nc(-c3ccccn3)no2)cc1,25,-18,26,18,25*,-64,29*,12
Cc1ccccc1CN1CCNC1=O,4,30,7,-2,0,11,nt,nt
CC1=CSC2=NC(=O)/C(=C/c3cccc(OC(=O)c4ccco4)c3)C(=N)N12,4,-33,1,2,34*,19,-3,-5
O=C(NNC(=S)Nc1ccc(Cl)c(Cl)c1)c1ccccn1,4,68*,50,6,32*,31,51*,47*
SMILES,BaF3 tox,aSyn 5UTR inh,KLF5 inh,IEC-6 cytotox,Ba/F3 V617F tox,APP transl inh,BaF3 parental 2,JAK2V617F confrm
O=C(NCc1ccccn1)C1CCCN(S(=O)(=O)c2ccc(Br)cc2)C1 (configuration not stated),5,-11,-24,2,-3,15,nt,nt
COc1ccccc1N1C(N)=NC(N)=NC1(C)C,17,0,-14,0,20,-4,nt,nt
Cc1cc(C)nc(N(C#N)CCOc2ccccc2)n1,18,11,-11,-1,54*,10,9,18
O=C(CN(C(=O)c1ccc(Cl)cc1Cl)N1C(=O)C2C3C=CC(C3)C2C1=O)c1ccc(F)cc1 (configuration not stated),4,-9,-6,4,6,-6,nt,nt
Cc1nc(NCc2ccco2)c2c(C)c(C)sc2n1,4,-177,3,18,27*,4,34*,84*
CC(C)C1C(C#N)=C(N)Oc2n[nH]c(-c3ccc4ccccc4c3)c21 (configuration not stated),10,-1,37,12,33*,55*,26,68*
CCN(CC(=O)NC(C)(C)C)Cc1cc(=O)n2c(-c3ccccc3)csc2n1,nt,21,-5,-2,nt,nt,nt,nt
CN(c1ccc(C(=O)NCc2ccco2)cc1)S(C)(=O)=O,0,-19,3,-6,-2,14,nt,nt
Cc1cccc(C(CC(=O)O)NC(=O)C(F)(F)F)c1 (configuration not stated),3,-12,-2,-7,-2,-2,nt,nt
Cc1cc(C)c2nc(NNC(=O)c3ccc(S(=O)(=O)N4CCCCC4)cc3)sc2c1,6,46,7,0,1,13,nt,nt
CN1CCN(CCCN(Cc2cccs2)C(=S)Nc2ccc(Cl)cc2)CC1,23,11,-1,-2,34*,-10,28*,46*
Oc1ccccc1OCCOc1ccccc1OCCOc1ccccc1O,22,-5,-9,0,26*,-4,26,71*
COc1ccc(Nc2nc(N3CCCC3)nc3ccccc23)c(OC)c1,18,-81,-27,10,47*,36,6,11
NC(N)=Nc1cc2ccccc2c2ccccc12,9,-23,-13,9,28*,nt,3,33*
O=c1/c(=C\c2cccn2-c2ccccc2)sc2nc3ccccc3n12,1,nt,-49,-3,-2,-75,nt,nt
CC1(C)CC(=O)c2cnc(NC(=O)CCc3ccccc3)nc2C1,-1,6,1,-1,95*,14,-6,-8
COc1ccc2nc(C)cc(Sc3nc4ccccc4s3)c2c1,5,5,-22,18,32*,nt,17,55*
Cc1ccc(C(=O)N2C(=O)c3cccc(N)c3C2=O)o1,-4,0,-15,0,2,nt,nt,nt
O=C(Nc1ccccc1)c1cccc(N2C(=O)C3C4C=CC(C5CC45)C3C2=O)c1 (configuration not stated),nt,-20,-33,2,nt,nt,nt,nt
COc1ccccc1S(=O)(=O)n1cc(Cc2ccccc2)c(N)n1,1,nt,-23,0,100*,0,-7,-5
CCOc1ccc(Nc2nc(N)nc(CCl)n2)cc1,10,96*,-54,100*,99*,nt,17,99*
CCC(CC)C1C(C#N)=C(N)Oc2n[nH]c(-c3ccccc3)c21 (configuration not stated),1,-2,-7,-1,-3,nt,nt,nt
CN1CCN(c2ncnc3c2[nH]c2ccc(F)cc23)CC1,8,-7,-20,4,1,-4,nt,nt
